An excerpt weighted towards active compounds, which were near 2.6% of everything screened.
PAFAH1B3 inh: PAFAH1B3 enzyme inhibitors, primary screen, biochemical, fluorescence polarization, human | Platelet-activating factor acetylhydrolase IB subunit alpha1 (Homo sapiens), Q15102 | recombinant PAFAH1B3, FP-rhodamine probe | inhibition, % at 3.39 µM | 0.28% of 340,000 active;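 active = inhibition above the screen-wide average of all tested compounds plus 3 SD, cut at about 25% in these data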;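 note: 0% = enzyme with DMSO only and 100% = wells lacking PAFAH1B3 protein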
PAFAH1B2 inh: PAFAH1B2 enzyme inhibitors, primary screen, biochemical, fluorescence polarization, human | Platelet-activating factor acetylhydrolase IB subunit alpha2 (Homo sapiens), P68402 | recombinant PAFAH1B2, FP-rhodamine activity probe | inhibition, % at 3.39 µM | 1.2% of 340,000 active | AID 492953, 2010;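 active = inhibition above the mean of all tested compounds plus 3 SD, cut at about 24% in these data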;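 note: 0% = enzyme with DMSO and 100% = wells lacking PAFAH1B2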
PKA-R1A activ: activators of PKA-R1A holoenzyme, primary screen, biochemical, fluorescence polarization, Cy5-IP20, bovine R1A, mouse PKAc; 0.083% of 340,000 active; PKA-R1A dissociation; scaled: DMSO 0%, 113 µM cGMP 100%; cAMP-dependent protein kinase type I-alpha regulatory subunit (Bos taurus) + …; activation, % at 11.4 µM;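 active = percent activation above the mean of all tested compounds plus 3 SD, cut at about 19% in these data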;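 note: higher means more PKAc released from R1A so a rise in polarization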
PKA-R2B act: activators of PKA-R2B holoenzyme, primary screen, biochemical, fluorescence polarization, Cy5-IP20, human | PKA-R2B holoenzyme dissociation; R2B truncated from residue 108, S112A mutant; 0% DMSO only, 100% 113 µM cGMP | activation, % at 11.4 µM | 0.079% of 340,000 active;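 active = activation above a cutoff set at the mean over all compounds plus 3 SD, cut at about 18% in these data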;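 note: higher means more holoenzyme dissociation and a rise in polarization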
pPAFAH inh: pPAFAH enzyme inhibitors, primary screen, biochemical, fluorescence polarization, human; recombinant pPAFAH, FP-rhodamine probe fluorescence polarization; inhibition, % at 3.39 µM; 1.5% of 330,000 active;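 active = inhibition above the mean inhibition across the screen plus 3 SD, cut at about 25% in these data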;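 note: inhibitors block binding of the rhodamine activity-based probe so polarization drops; 0% = enzyme with DMSO and 100% = wells lacking pPAFAH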
Target sequence (Q13093 whole entry, looked up): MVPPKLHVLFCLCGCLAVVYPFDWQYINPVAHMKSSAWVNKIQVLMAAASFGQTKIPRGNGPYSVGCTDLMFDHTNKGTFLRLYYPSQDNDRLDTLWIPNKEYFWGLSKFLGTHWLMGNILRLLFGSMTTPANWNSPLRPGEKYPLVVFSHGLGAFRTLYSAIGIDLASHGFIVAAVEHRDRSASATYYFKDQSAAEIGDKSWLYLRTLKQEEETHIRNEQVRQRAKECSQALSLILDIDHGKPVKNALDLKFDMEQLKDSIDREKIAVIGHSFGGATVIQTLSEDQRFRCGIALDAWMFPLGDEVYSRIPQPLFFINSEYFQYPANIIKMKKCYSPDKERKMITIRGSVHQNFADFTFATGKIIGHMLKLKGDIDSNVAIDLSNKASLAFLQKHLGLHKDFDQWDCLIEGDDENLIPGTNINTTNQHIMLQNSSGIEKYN
PAFAH2 inh: PAFAH2 enzyme inhibitors, primary screen, biochemical, fluorescence polarization, human; Platelet-activating factor acetylhydrolase 2, cytoplasmic (Homo sapiens), Q99487; inhibition, % at 3.39 µM; 0.99% of 340,000 active; AID 492956, 2010; recombinant PAFAH2, FP-rhodamine activity probe;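 active = inhibition above the mean over all tested compounds plus 3 SD, cut at about 30% in these data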;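 note: inhibitors block probe labeling of enzyme so polarization drops; 0% = enzyme with DMSO and 100% = wells lacking PAFAH2 protein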
pPAFAH FP conf: pPAFAH (PLA2G7) enzyme inhibitors, confirmation, biochemical, fluorescence polarization, human | recombinant pPAFAH, FP-Rh probe fluorescence polarization | 72% of 2,300 active | shares compounds with pPAFAH inh | inhibition, % at 3.39 µM;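 active = mean inhibition of the triplicate above the hit cutoff set for the earlier primary screen, cut at about 25% in these data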;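 note: 0% = enzyme with DMSO and 100% = wells lacking pPAFAH enzyme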
The depositor's hits bear a star; nt = not tested or not shown.

SMILES	PAFAH1B3 inh	PAFAH1B2 inh	PKA-R1A activ	PKA-R2B act	pPAFAH inh	PAFAH2 inh	pPAFAH FP conf
COC(=O)c1cnc(SCc2ccc(Cl)cc2)n1C	3.4	2.6	2.4	-5.7	2.3	3.7	nt
O=C(N/N=C/c1ccc(N2CCOCC2)cc1)c1ccc(NS(=O)(=O)c2cccs2)cc1	1.9	-0.1	-5.5	-7.8	6.6	0.0	nt
CC(C)(C)OC(=O)C[C@@H]1C/C=C\C[C@@H](CC(=O)N[C@H](CO)Cc2ccccc2)C(=O)N2CCC[C@H]2COC1=O	6.6	9.4	1.4	6.1	-0.6	1.2	nt
O=C(c1cc(S(=O)(=O)N2CCOCC2)c(Cl)cc1Cl)N1CCCCC1CO (configuration not stated)	-0.1	0.3	-2.1	-2.7	46.5*	-4.9	2.6
CCN1C(=O)[C@H]2[C@@H](c3ccc(-c4cccc(Cl)c4)c(OC)c3)N[C@@](CC(C)C)(C(=O)OC)[C@H]2C1=O	0.3	2.8	-10.8	-4.0	4.0	2.3	nt
Cc1ccc(Cl)c(OCC(=O)NC2CCN(Cc3ccccc3)CC2)c1	1.8	0.4	-12.0	-2.2	1.2	-0.5	nt
N#C/C(=C(/O)C(Cl)(Cl)Cl)c1nc2ccccc2[nH]1	8.0	6.0	-5.7	2.8	3.5	-1.4	nt
Cc1cc(C(=O)N/N=C2\CC(=O)CC(C)(C)C2)c(C)n1-c1ccccc1	-8.7	6.4	-8.9	-8.5	36.9*	11.4	33.9*
O=C(N/N=C/c1ccc([N+](=O)[O-])o1)c1ccc(NS(=O)(=O)c2cccs2)cc1	18.2	2.7	-6.0	5.0	38.5*	13.8	12.4
Oc1c(Br)cc(/C=N/NC(=S)NCc2ccco2)cc1Br	-1.6	15.0	-6.8	1.2	41.4*	22.3	57.1*
Cc1ccc(NC(=O)C2CCCN(S(=O)(=O)c3cccnc3)C2)c(C)c1 (configuration not stated)	6.0	5.0	-14.9	0.7	3.0	3.5	nt
CC1=C(C(=O)Nc2cc(C(=O)N3CCC(C)CC3)ccc2C)SCCO1	6.8	2.2	-4.4	-16.0	4.2	0.6	nt
CC(C)CCN1CCNC(=O)C1CC(=O)N(C)CCCN1CCOCC1 (configuration not stated)	-5.1	0.1	6.5	5.0	-3.2	-0.4	nt
COc1ccc(CCN(C)Cc2c(O)ccc3ccccc23)cc1OC	8.4	10.9	-7.5	-6.0	-2.6	2.7	nt
CC(C)(C)NC(=O)CN(C(=O)C1(C)CC(=O)N=C2C=CC=CN21)C1CCCC1 (configuration not stated)	6.7	1.6	0.1	2.5	0.2	4.2	nt
Cc1[nH]c2ccccc2c1N=Nc1ccccc1C(=O)O	20.1	5.6	6.4	15.7	46.6*	8.8	30.6*
COc1cc(/C=C(\C#N)C(=O)c2ccc(O)c(O)c2)cc(I)c1O	-10.5	85.7*	6.5	6.8	79.2*	66.6*	71.1*
O=C1CC(Nc2ccc(N3CCOCC3)cc2)C(=O)N1c1cccc(C(F)(F)F)c1 (configuration not stated)	3.9	2.8	-1.2	-8.6	46.1*	12.5	5.8
CC(/C=C1\SC(=S)N(NC(=O)c2ccc(C)cc2)C1=O)=C\c1ccccc1	-11.5	0.5	4.8	-9.1	-3.3	-25.7	nt
Cc1ccc(NC(=S)NNc2ccc(C(=O)O)cc2[N+](=O)[O-])cc1C	9.0	5.9	-1.2	-5.9	34.6*	26.7	39.2*
COc1ccc([C@@H]2CC=C(C(=O)O)[C@H](c3ccc(C)cc3)N2S(=O)(=O)c2ccc(C)cc2)cc1OC	5.5	11.7	-5.3	-8.2	6.8	-0.8	nt
COc1cccc(N2C(=O)CC(Nc3ccc(N4CCOCC4)cc3)C2=O)c1 (configuration not stated)	4.8	5.9	6.1	1.9	39.2*	32.7*	-0.1
CCC(C)N(C(=O)COC(=O)c1cc([N+](=O)[O-])ccc1N1CCOCC1)C1CCS(=O)(=O)C1 (configuration not stated)	2.0	4.9	2.3	-1.7	40.0*	1.3	1.1
